Measurements published in PubChem BioAssay (Tox21).
Several values for one entry are separate records, joined by “and”; a condition that tells them apart may be missing. Equal entries are not always repeated. A number with no mark means an inactive call. Inconclusive results are not listed. Where a call stands in place of a potency, no number is given. Activity calls are given as the source filed them. Calls follow the shape of the dose curve; as a rule, active = well fitted curve in the direction sought with a large enough effect in the repeat runs; inconclusive = weak or mixed curves; inactive = no such curve, though single readings can be large; an effect the other way counts as inactive or inconclusive.

What was measured:
[1] = Caspase-3/7 induction in HepG2 cells by small molecules, qHTS assay (AID 1346978); conditions: HepG2 caspase-3/7 activation, Caspase-Glo luminescence, 17 h; series mostly up to 92.4 µM; also: nearly all actives have a fitted effect of over 15% in size; also: potency is read from the fitted curve at half-maximal effect
How it was run: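 Caspase-3/7 induction was measured by Caspase-Glo 3/7 luminescence (30 min, room temperature) after a 17 hr compound exposure of wild-type HepG2 cells seeded at 2,000 per well and pre-incubated 5 hr.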

[2] = Caspase-3/7 induction in CHO-K1 cells by small molecules, qHTS cell viability counter screen (AID 1346979); conditions: CellTiter-Fluor fluorescence, 17 h; series mostly up to 92.4 µM; also: nearly all actives have a fitted effect of over 35% in size; also: potency is read from the fitted curve at half-maximal effect
How it was run: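 Wild-type CHO-K1 cells (1,500/well) treated with compound after 5 h plating; after 16 h at 37C, viability read as CellTiter-Fluor fluorescence following 1 h reagent incubation, in the same wells as the caspase read.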

[3] = Caspase-3/7 induction in CHO-K1 cells by small molecules, qHTS assay (AID 1346980); conditions: CHO-K1 caspase-3/7 induction, Caspase-Glo luminescence, 17 h; series mostly up to 92.4 µM; also: nearly all actives have a fitted effect of over 15% in size; also: potency is read from the fitted curve at half-maximal effect
How it was run: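 Luminescent Caspase-Glo 3/7 read (30min, room temperature) quantified apoptosis induction. Cells were wild-type CHO-K1, treated with compound for 17hr at 37 C and 5% CO2.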

[4] = Caspase-3/7 induction in HepG2 cells by small molecules, qHTS cell viability counter screen (AID 1346981); conditions: CellTiter-Fluor fluorescence, 17 h; series mostly up to 92.4 µM; also: nearly all actives have a fitted effect of over 30% in size; also: potency is read from the fitted curve at half-maximal effect
How it was run: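 Multiplexed with the caspase-3/7 assay: HepG2 cells, 16 hr compound treatment, CellTiter-Fluor viability detection by fluorescence.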

[5] = target: Nuclear receptor subfamily 1 group I member 2 (Homo sapiens) (UniProt O75469); experiment: Human pregnane X receptor (PXR) small molecule agonists, qHTS assay (AID 1346982); conditions: PXR-Luc HepG2, CYP3A4 luciferase reporter, 24 h; series mostly up to 92.4 µM; also: nearly all actives have a fitted effect of over 35% in size; also: potency is read from the fitted curve at half-maximal effect
How it was run: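 We seeded PXR-Luc HepG2 cells in assay medium containing 5% charcoal-stripped FBS, added compounds 5 hr later, incubated 24 hr, and read luminescence with ONE-Glo reagent.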

[6] = target: Nuclear receptor subfamily 1 group I member 2 (Rattus norvegicus) (UniProt Q9R1A7); experiment: Rat pregnane X receptor (rPXR) activation by small molecules, qHTS assay (AID 1346983); conditions: rPXR luciferase reporter cells, One-Glo luminescence, 24 h; max activation: stronger effect = higher value; also: nearly all actives have a fitted effect of over 20% in size
How it was run: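 Luminescent readout (One-Glo luciferase, 30 min room temperature) followed 24 hr compound treatment at 37 C of rPXR cells plated 2,000 per well and preincubated 5hr; qHTS format with compounds delivered in DMSO.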

[7] = target: Nuclear receptor subfamily 1 group I member 2 (Homo sapiens) (UniProt O75469); experiment: CYP3A4 induction through human pregnane X receptor (PXR) by small molecules, qHTS assay (AID 1346984); conditions: DPX-2 HepG2 PXR, CYP3A4-luciferin luminescence, 24 h; series mostly up to 46.1 µM; also: nearly all actives have a fitted effect of over 40% in size
How it was run: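 qHTS, concentration-response format: HepG2 DPX-2 line, PXR/CYP3A4-luc. Exposure 24 h, 37C. Substrate Luciferin-IPA 3uM final, 3 h. Detection One-Glo, 30 min RT.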

[8] = target: Nuclear receptor subfamily 1 group I member 2 (Homo sapiens) (UniProt O75469); experiment: Human pregnane X receptor (PXR) activation by small molecules, qHTS assay (AID 1346985); conditions: DPX-2 HepG2 CYP3A4-luciferase, 24 h; series mostly up to 38.3 µM; also: nearly all actives have a fitted effect of over 40% in size
How it was run: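 DPX-2 cells (HepG2 co-transfected with a PXR response element and a CYP3A4-promoter luciferase construct) were seeded at 2,000 per well, rested 5 hr at 37C, then exposed to DMSO-dissolved compounds for 24 hr. Activation was read as luciferase luminescence.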

[9] = target: Cytochrome P450 2D6 (Homo sapiens) (UniProt P10635); experiment: Cytochrome P450 Family 2 Subfamily D Member 6 (CYP2D6) small molecule antagonists: luciferase reporter qHTS assay (AID 1671196); conditions: P450-Glo CYP2D6 enzyme assay, luciferin luminescence, 1 h; series mostly up to 115 µM; also: nearly all actives have a fitted effect of over 50% in size; also: potency is read from the fitted curve at half-maximal effect
How it was run: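 Luminescence (RLU), read 20 min after detection reagent, indicated CYP2D6 conversion of proluciferin to luciferin during a 1 h NADPH-dependent reaction at room temperature.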

[10] = Human pregnane X receptor (PXR) small molecule agonists, qHTS cell viability counter screen (AID 1346977); conditions: PXR-Luc HepG2 viability, CellTiter-Fluor, 24 h; series mostly up to 92.4 µM; also: nearly all actives have a fitted effect of over 50% in size; also: potency is read from the fitted curve at half-maximal effect
How it was run: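 PXR-Luc HepG2 cells (2,000/well, 5% charcoal-stripped FBS) preincubated 5 hr, then exposed to compounds 24 hr at 37 C. Viability read in the same wells by CellTiter-Fluor fluorescence, reagent added at 23 hr, 1 hr incubation.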

Cytochrome P450 2D6 (Homo sapiens), sequence (P10635 whole entry, looked up): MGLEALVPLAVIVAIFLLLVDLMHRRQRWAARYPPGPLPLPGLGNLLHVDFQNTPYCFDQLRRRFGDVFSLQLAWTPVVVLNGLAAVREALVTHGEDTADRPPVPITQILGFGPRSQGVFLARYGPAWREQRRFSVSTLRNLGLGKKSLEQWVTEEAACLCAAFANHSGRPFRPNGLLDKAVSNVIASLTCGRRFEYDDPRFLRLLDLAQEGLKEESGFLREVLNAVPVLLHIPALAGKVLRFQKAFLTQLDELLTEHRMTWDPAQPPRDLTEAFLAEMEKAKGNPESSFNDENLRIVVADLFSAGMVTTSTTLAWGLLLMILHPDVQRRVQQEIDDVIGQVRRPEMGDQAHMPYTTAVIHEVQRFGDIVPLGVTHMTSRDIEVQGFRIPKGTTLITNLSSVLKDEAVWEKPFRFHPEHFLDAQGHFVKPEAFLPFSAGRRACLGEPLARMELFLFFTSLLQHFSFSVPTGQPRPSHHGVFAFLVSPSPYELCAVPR
Nuclear receptor subfamily 1 group I member 2 (Rattus norvegicus), sequence (Q9R1A7 whole entry, looked up): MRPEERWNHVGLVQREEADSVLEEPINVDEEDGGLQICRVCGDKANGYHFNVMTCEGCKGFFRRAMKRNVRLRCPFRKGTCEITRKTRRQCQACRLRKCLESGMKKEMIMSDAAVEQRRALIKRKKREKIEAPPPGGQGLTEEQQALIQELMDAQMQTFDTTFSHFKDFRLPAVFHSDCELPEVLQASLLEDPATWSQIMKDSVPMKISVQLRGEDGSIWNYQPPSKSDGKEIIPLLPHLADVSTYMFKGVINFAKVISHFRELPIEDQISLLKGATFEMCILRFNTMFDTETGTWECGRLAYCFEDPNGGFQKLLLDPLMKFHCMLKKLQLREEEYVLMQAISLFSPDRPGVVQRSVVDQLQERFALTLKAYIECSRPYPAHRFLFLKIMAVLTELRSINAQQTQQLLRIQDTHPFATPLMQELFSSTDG
Nuclear receptor subfamily 1 group I member 2 (Homo sapiens), sequence (O75469 whole entry, looked up): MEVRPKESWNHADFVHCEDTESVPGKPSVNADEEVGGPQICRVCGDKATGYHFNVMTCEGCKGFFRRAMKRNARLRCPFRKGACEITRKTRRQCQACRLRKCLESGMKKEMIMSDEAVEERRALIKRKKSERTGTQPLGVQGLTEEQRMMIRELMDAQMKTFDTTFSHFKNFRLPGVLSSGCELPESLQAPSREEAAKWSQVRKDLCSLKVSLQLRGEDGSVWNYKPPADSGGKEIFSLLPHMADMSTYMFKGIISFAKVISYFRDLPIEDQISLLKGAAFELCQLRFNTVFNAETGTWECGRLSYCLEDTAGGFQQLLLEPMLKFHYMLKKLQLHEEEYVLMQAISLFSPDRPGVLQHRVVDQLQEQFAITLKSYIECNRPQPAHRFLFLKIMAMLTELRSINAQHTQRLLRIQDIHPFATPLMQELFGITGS

Compound	Potency [1]	Potency [2]	Potency [3]	Potency [4]	Potency [5]	max activation [6] [%]	Potency [7]	Potency [8]	Potency [9]	Potency [10]
NC(=O)CC[C@@H]1NC(=O)[C@H](Cc2ccccc2)NC(=O)[C@H](Cc2ccc(O)cc2)NC(=O)CCSSC[C@@H](C(=O)N2CCC[C@H]2C(=O)N[C@@H](CCCN=C(N)N)C(=O)NCC(N)=O)NC(=O)[C@H](CC(N)=O)NC1=O	inactive	inactive	inactive	inactive	inactive	-2.21	inactive	inactive	inactive	–
CCN(CC)CCNC(=O)c1c(C)[nH]c(/C=C2\C(=O)Nc3ccc(F)cc32)c1C	26.6 µM (active)	13.3 µM (active)	inactive	10.6 µM (active)	–	-11.9	–	–	–	–
O=c1cc(-c2ccc(O)cc2)oc2cc(O)cc(O)c12	inactive	55.2 µM (active) and 43.3 µM (active)	inactive	27.7 µM (active) and 61.1 µM (active)	24.7 µM (active) and 24.3 µM (active)	–	–	–	64.1 µM (active)	–
CCN(C(=O)c1cc(C)cc(OC[C@H](C)Nc2ccncc2)c1)C(C)C	inactive	inactive	inactive	inactive	17 µM (active)	–	–	–	22.2 µM (active)	–
CCCCCCCCCCCC(=O)NCCCN(C)C	–	54.5 µM (active)	–	–	24.3 µM (active)	–	–	–	12.6 µM (active)	38.6 µM (active)
CC(C)CCCCCCCCCCCCCCC(=O)O	inactive	inactive	inactive	inactive	inactive	–	–	–	inactive	–
Cc1cc(O)c(C(C)(C)C)cc1Sc1cc(C(C)(C)C)c(O)cc1C	30.6 µM (active)	2.73 µM (active)	inactive	54.4 µM (active)	10.8 µM (active)	–	–	–	25.1 µM (active)	–
CCOC(=O)/C=C(C)/C=C/C=C(C)/C=C/c1c(C)cc(OC)c(C)c1C	–	–	inactive	inactive	–	-4.32	inactive	inactive	–	inactive
CCCC(C)c1ccccc1O (stereo not drawn)	–	–	–	inactive	inactive	–	–	–	inactive	inactive
CN(C)C(=O)C1(N2CCCCC2)CCN(CC[C@@]2(c3ccc(Cl)c(Cl)c3)CN(C(=O)c3ccccc3)CCO2)CC1	45.4 µM (active)	28.6 µM (active)	57.1 µM (active)	50.9 µM (active)	20.3 µM (active)	–	–	–	6.63 µM (active)	–
CN(C)[C@@H]1C(=O)C(C(N)=O)=C(O)[C@@]2(O)C(=O)C3=C(O)c4c(O)ccc(Cl)c4[C@@H](O)[C@H]3C[C@@H]12	inactive	inactive	inactive	inactive	inactive	-0.517	inactive	inactive	inactive	–
CCC(Cl)C(Cl)C(Cl)CC(Cl)C(Cl)C(C)Cl (stereo not drawn)	–	–	inactive	–	21.7 µM (active)	–	–	–	35.6 µM (active)	inactive
[Cl][Bi]([Cl])([c]1ccccc1)([c]1ccccc1)[c]1ccccc1	inactive	3.05 µM (active)	inactive	68.2 µM (active)	0.483 µM (active)	–	–	–	–	–
O=C(Nc1cccc([N+](=O)[O-])c1)c1cc2ccccc2cc1O	inactive	4.33 µM (active)	inactive	6.11 µM (active)	6.11 µM (active)	–	–	–	25.2 µM (active)	–
CCCCCOC(=O)CCCC	inactive	inactive	inactive	inactive	inactive	–	–	–	inactive	–
O=c1[nH]sc2cc(Cl)ccc12	inactive	26.6 µM (active)	inactive	inactive	inactive	–	–	–	–	–

Compound	Potency [1]	Potency [2]	Potency [3]	Potency [4]	Potency [5]	max activation [6] [%]	Potency [7]	Potency [8]	Potency [9]	Potency [10]
O=C(O)c1c(Cl)cccc1Cl	inactive	inactive	inactive	inactive	inactive	–	–	–	inactive	–
CC(C)OC(=O)c1cc2c(OCC(O)CNC(C)(C)C)cccc2[nH]1 (stereo not drawn)	inactive	inactive	inactive	inactive	–	–	–	–	13.8 µM (active)	–
C[n+]1ccn(Cc2ccccc2)c1	inactive	inactive	inactive	inactive	30.5 µM (active)	–	–	–	31.6 µM (active)	–
CC1(C)CCC(C)(C)c2cc(C(=O)Nc3ccc(C(=O)O)cc3)ccc21	–	48.6 µM (active)	–	–	inactive	–	–	–	inactive	inactive
CCCCCCCCCCCCCCCC(=O)OC[C@H](O)[C@H]1OC(=O)C(O)=C1O	–	–	inactive	inactive	inactive	–	–	–	inactive	inactive
CN(C)c1ccc(SC#N)cc1	–	–	inactive	inactive	9.69 µM (active)	–	–	–	–	inactive
NNc1nc(-c2ccc(N)cc2)cs1	inactive	48.6 µM (active)	–	–	–	–	–	–	–	–
Cn1cc(C(=O)[C@@H]2CCc3nc[nH]c3C2)c2ccccc21	inactive	inactive	inactive	inactive	inactive	-0.66	inactive	inactive	17.4 µM (active)	–
CCC(C)(C)C1CCCCC1OC(C)=O (stereo not drawn)	inactive	inactive	inactive	inactive	inactive	–	–	–	–	–
CCCCCCCC(=O)[O-].CCCCCCCC(=O)[O-].[Zn+2]	inactive	inactive	inactive	inactive	inactive	–	–	–	inactive	–
CCCCCCCCOc1ccccc1C(=O)Nc1ccc(C(=O)OCC[N+](C)(CC)CC)cc1	–	–	inactive	–	inactive	0.409	inactive	inactive	38.9 µM (active)	inactive
CCCCC(CC)CN=C(N)NC(N)=NCCCCCCN=C(N)NC(N)=NCC(CC)CCCC (stereo not drawn)	inactive	16.8 µM (active)	inactive	26.6 µM (active)	inactive	-27.3	inactive	inactive	1.23 µM (active)	–
Oc1ccc2c(c1)-c1ccccc1C2	–	–	inactive	inactive	68.6 µM (active)	–	–	–	inactive	inactive
Cc1cccc(S(=O)(=O)O)c1C	–	–	inactive	inactive	inactive	–	–	–	inactive	inactive
O=C(OC[C@H]1O[C@@H](OC(=O)c2cc(O)c(O)c(OC(=O)c3cc(O)c(O)c(O)c3)c2)[C@H](OC(=O)c2cc(O)c(O)c(OC(=O)c3cc(O)c(O)c(O)c3)c2)[C@@H](OC(=O)c2cc(O)c(O)c(OC(=O)c3cc(O)c(O)c(O)c3)c2)[C@@H]1OC(=O)c1cc(O)c(O)c(OC(=O)c2cc(O)c(O)c(O)c2)c1)c1cc(O)c(O)c(OC(=O)c2cc(O)c(O)c(O)c2)c1	–	–	–	–	–	–	inactive	–	–	–
COc1cc(/C=C/C(=O)O[C@H]2CC[C@]34C[C@]35CC[C@]3(C)[C@@H]([C@H](C)CCC=C(C)C)CC[C@@]3(C)[C@@H]5CC[C@H]4C2(C)C)ccc1O	–	–	–	–	–	–	inactive	–	–	–
